Consider nine sequences from paper PMC5489143, “One ligand, two regulators and three binding sites: How KDPG controls primary carbon metabolism in Pseudomonas”.

Common to all, as to conditions: protein: recombinant; tags: C-terminal His (pET42b), not removed; chain copies: 2; label: captured on SA chip through 20-nt ReDCaT single-stranded 3' overhang of strand 2; dsDNA, one strand shown
Experiment [1] has as its target T1, RccR-His (Pseudomonas fluorescens SBW25, UniProt A0ACD4XSS6 1-288). Description: SPR (ReDCaT); SPR ReDCaT, 10 mM HEPES pH 7.4, 300 mM NaCl, 3 mM EDTA, 0.05% Tween-20, 25 C; high values mean tight binding.
The target of experiment [2] is T1, RccR-His. As to the kind of experiment: SPR (ReDCaT); KDPG 0 uM; SPR ReDCaT, 10 mM HEPES pH 7.4, 300 mM NaCl, 3 mM EDTA, 0.05% Tween-20, 25 C; high values mean tight binding.
Experiment [3] concerns the target T1, RccR-His. Description: SPR (ReDCaT); KDPG 1 uM; SPR ReDCaT, 10 mM HEPES pH 7.4, 300 mM NaCl, 3 mM EDTA, 0.05% Tween-20, 25 C; high values mean tight binding.
Experiment [4] deals with T1, RccR-His. Description: SPR (ReDCaT); KDPG 10 uM; SPR ReDCaT, 10 mM HEPES pH 7.4, 300 mM NaCl, 3 mM EDTA, 0.05% Tween-20, 25 C; high values mean tight binding.
Experiment [5] addresses T1, RccR-His. As to the kind of experiment: SPR (ReDCaT); KDPG 100 uM; SPR ReDCaT, 10 mM HEPES pH 7.4, 300 mM NaCl, 3 mM EDTA, 0.05% Tween-20, 25 C; high values mean tight binding.

With CATGTAGTATGCCCAACCGTGCACTACATA, the binding signal with RccR-His [1] was 55.1 %Rmax.
CTTGTAGTATAACTACAAGCTTGCTACATC: the binding signal was 158 %Rmax with RccR-His [1]; 161 %Rmax in the experiment with RccR-His [2]; 152 %Rmax with RccR-His [3]; 125 %Rmax in the experiment with RccR-His [4]; 105 %Rmax with RccR-His [5].
Consider CGGTAGTAGTGCGCAACTTTCTACTACAAA, for which the binding signal with RccR-His [1] was determined as 35.9 %Rmax.
On the same count and under the same terms, the value for AATGTAGCCCCTTTTTTCAGCCCCTACATG was 6.22 %Rmax.
With GATGTAGTGCTTGAAAAAAAGCACTACAAA, the binding signal was 82.8 %Rmax in the experiment with RccR-His [1]; 67.2 %Rmax with RccR-His [2]; 104 %Rmax in the experiment with RccR-His [3]; 119 %Rmax with RccR-His [4]; 121 %Rmax with RccR-His [5].
Take TATGTAGTGAGCAAAAATAATCACTACATA: in the experiment with RccR-His [1], the binding signal turned out to be 59.1 %Rmax.
As for ATGTAGGGTCCGCCGAAGACCACTACCT, the binding signal with RccR-His [1] was 3.18 %Rmax.
On to CTTGTAGTTAATTTTTCGTCACCCGTCATA, for which the binding signal in the experiment with RccR-His [1] turned out to be 8.34 %Rmax.
As to CTTGTGTAGTTTTACTACTCGTATATACAT, the binding signal with RccR-His [1] was 126 %Rmax; with RccR-His [2], 121 %Rmax; in the experiment with RccR-His [3] it was 116 %Rmax; with RccR-His [4], 86.8 %Rmax; with RccR-His [5], 29.9 %Rmax.
